Results taken from PubChem BioAssay (NCATS).
Where “and” joins values, the source holds several entries; their conditions need not be identical. Equal values may be shown once. Records with an inconclusive call do not appear. Calls of active or inactive are those of the source. Unless noted, the call rests on the fitted dose curve.

What was measured:
[1] = target: Glucocorticoid receptor (Homo sapiens) (UniProt P04150); assay: qHTS assay for small molecule agonists of glucocorticoid receptor signaling (AID 588532; active means well fitted curve in the direction sought with a large enough effect in the signal ratio, with a control signal flat; the % refers to the signal ratio;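 further: 100% = dexamethasone at 0.1 µM and 0% = DMSO only wells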); conditions: HeLa MMTV-bla, beta-lactamase ratio, agonist, 18 h; activation: stronger effect = higher value, percent of dexamethasone control, DMSO zero
Glucocorticoid receptor (Homo sapiens), sequence (P04150 whole entry, looked up): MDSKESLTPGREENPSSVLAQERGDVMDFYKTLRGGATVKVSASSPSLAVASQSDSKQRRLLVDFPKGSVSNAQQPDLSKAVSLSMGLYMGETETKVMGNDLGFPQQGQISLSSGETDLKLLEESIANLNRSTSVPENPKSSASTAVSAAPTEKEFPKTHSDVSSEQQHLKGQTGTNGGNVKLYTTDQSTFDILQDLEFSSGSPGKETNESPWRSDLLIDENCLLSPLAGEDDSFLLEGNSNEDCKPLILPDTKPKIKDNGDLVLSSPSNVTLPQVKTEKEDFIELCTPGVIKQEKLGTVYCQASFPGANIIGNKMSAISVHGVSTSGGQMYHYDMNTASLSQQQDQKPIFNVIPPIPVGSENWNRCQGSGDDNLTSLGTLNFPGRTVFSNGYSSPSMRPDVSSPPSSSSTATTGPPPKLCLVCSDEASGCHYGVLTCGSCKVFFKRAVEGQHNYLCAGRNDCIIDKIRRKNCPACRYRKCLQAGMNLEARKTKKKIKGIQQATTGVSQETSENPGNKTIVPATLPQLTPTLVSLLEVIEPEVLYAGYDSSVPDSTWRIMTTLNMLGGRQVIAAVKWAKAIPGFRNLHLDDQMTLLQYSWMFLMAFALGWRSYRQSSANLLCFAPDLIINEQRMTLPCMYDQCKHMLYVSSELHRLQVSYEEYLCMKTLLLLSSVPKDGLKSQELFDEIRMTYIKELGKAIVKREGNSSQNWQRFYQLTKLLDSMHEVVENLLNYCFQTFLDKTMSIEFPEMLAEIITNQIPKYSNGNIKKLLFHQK
Method in brief: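 Agonist-mode qHTS: GRE-driven beta-lactamase in HeLa cells exposed 18 h to titrated compounds (up to 92 uM), then CCF4 ratio read after 2 h at RT; Hill-fitted EC50, efficacy relative to 0.1 uM dexamethasone.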

[2] = target: Glucocorticoid receptor (Homo sapiens) (UniProt P04150); assay: qHTS assay for small molecule antagonists of glucocorticoid receptor signaling (AID 588533; active means well fitted inhibition curve with a large enough effect in the signal ratio, with a control signal flat, not every such curve was filed as active; the % refers to the signal ratio;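 further: cells stimulated with 2 nM dexamethasone as agonist; on the % scale 0 is the no-effect control and ±100 the full control effect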)
Method in brief: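 Antagonist-mode qHTS: compound titrations added to GRE-bla HeLa cells, then dexamethasone 2 nM final; 18 h, 37 C. CCF4 FRET fluorescence normalized to dexamethasone and DMSO; IC50 from Hill fit.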

[3] = target: Peroxisome proliferator-activated receptor delta (Homo sapiens) (UniProt Q03181); assay: qHTS assay for small molecule agonists of peroxisome proliferator-activated receptor delta signaling (AID 588534);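 further: 0% = DMSO basal wells and 100% = positive control agonist at 10 µM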
Peroxisome proliferator-activated receptor delta (Homo sapiens), sequence (Q03181 whole entry, looked up): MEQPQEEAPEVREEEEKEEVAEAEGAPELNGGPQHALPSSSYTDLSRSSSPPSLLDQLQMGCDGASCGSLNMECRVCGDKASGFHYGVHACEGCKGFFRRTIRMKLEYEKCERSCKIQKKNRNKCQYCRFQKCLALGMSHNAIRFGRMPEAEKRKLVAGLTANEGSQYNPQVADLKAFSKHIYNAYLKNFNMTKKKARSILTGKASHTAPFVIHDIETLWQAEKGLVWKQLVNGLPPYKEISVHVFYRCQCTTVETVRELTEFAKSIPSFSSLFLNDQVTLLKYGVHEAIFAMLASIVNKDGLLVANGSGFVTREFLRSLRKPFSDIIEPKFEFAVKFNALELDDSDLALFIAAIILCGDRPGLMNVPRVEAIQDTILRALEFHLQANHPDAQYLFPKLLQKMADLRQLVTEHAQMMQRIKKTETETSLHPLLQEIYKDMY
Method in brief: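 Agonist-mode beta-lactamase reporter readout (CCF4 dye, 2 h at RT) after 18 h at 37 °C exposure to a titration; Hill-equation fitting gave EC50 and maximal response.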

[4] = qHTS assay for small molecule antagonists of peroxisome proliferator-activated receptor delta signaling (AID 588535; active means well fitted inhibition curve with a large enough effect in the signal ratio, with a control signal flat, not every such curve was filed as active; the % refers to the signal ratio;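 on max response: cells co-treated with a PPAR-delta agonist as stimulator during compound exposure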); conditions: HEK293T PPARd-UAS-bla, beta-lactamase FRET ratio, 18 h; 460 nm channel
Method in brief: (§1)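 Titrations were run on PPAR-delta-UAS-bla HEK293T cells in charcoal/dextran-stripped serum, incubated 18 h at 37 C. CCF4 fluorescence (460/530 nm) after 2 h RT; Hill equation yields IC50 and maximal response.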

[5] = target: Peroxisome proliferator-activated receptor delta (Homo sapiens) (UniProt Q03181); assay: as above
Method in brief: as §1

[6] = target: Peroxisome proliferator-activated receptor gamma (Homo sapiens) (UniProt P37231); assay: qHTS assay for small molecule agonists of peroxisome proliferator-activated receptor gamma signaling (AID 588536; active means well fitted curve in the direction sought with a large enough effect in the signal ratio, with a control signal flat, not every such curve was filed as active; the % refers to the signal ratio;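 further: 0% = DMSO basal wells and 100% = rosiglitazone at 2 µM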)
Peroxisome proliferator-activated receptor gamma (Homo sapiens), sequence (P37231 whole entry, looked up): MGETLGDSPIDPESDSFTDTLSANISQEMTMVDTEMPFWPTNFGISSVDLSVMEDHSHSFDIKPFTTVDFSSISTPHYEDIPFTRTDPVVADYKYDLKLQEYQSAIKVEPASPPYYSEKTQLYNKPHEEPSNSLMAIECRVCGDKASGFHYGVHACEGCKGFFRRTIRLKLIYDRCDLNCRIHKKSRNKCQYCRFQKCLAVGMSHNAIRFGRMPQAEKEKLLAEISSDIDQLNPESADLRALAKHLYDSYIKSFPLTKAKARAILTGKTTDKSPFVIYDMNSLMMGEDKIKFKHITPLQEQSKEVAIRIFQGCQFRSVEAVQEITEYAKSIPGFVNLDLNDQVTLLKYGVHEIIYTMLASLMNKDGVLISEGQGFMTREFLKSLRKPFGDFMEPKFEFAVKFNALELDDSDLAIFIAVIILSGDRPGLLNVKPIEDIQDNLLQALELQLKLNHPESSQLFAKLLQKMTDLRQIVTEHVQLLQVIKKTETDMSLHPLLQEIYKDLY
Method in brief: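 This is an agonist-mode beta-lactamase reporter assay in HEK293 PPAR-gamma-UAS-bla cells with 1% charcoal/dextran FBS. Compound titrations ran 16 h at 37 C before CCF4 detection. EC50 and efficacy are Hill fits scaled to 2 uM rosiglitazone (100%) and DMSO basal.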

[7] = target: Peroxisome proliferator-activated receptor gamma (Homo sapiens) (UniProt P37231); assay: qHTS assay for small molecule antagonists of peroxisome proliferator-activated receptor gamma signaling (AID 588537; active means well fitted inhibition curve with a large enough effect in the signal ratio, with a control signal flat, not every such curve was filed as active; the % refers to the signal ratio;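 further: reporter cells co-stimulated with 50 nM rosiglitazone agonist during compound treatment; % of control where 0% means no effect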)
Method in brief: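 Antagonist-mode β-lactamase reporter screen run as a titration series. HEK293 PPARγ-UAS-bla cells are stimulated with rosiglitazone (50 nM final) for 16 h, then CCF4 is read at 460/530 nm. Data are scaled between DMSO and rosiglitazone and fitted to the Hill equation.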

[8] = target: Vitamin D3 receptor (Homo sapiens) (UniProt P11473); assay: qHTS assay for small molecule antagonists of vitamin D receptor signaling (AID 588541);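 further: receptor activated by calcitriol during compound treatment; series mostly up to about 77 µM; on the % scale 0 is the no-effect control and ±100 the full control effect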
Vitamin D3 receptor (Homo sapiens), sequence (P11473 whole entry, looked up): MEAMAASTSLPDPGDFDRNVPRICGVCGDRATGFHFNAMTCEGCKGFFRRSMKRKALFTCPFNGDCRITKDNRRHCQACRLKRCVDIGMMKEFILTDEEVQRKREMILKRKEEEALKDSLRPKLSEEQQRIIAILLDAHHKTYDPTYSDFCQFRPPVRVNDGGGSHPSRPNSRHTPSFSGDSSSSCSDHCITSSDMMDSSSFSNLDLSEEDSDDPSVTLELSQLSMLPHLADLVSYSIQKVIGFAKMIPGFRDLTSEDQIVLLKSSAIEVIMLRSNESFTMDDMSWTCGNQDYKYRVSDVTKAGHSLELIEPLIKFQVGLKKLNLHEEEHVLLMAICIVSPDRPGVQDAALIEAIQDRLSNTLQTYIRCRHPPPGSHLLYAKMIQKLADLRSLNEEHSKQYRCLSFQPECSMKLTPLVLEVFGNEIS
Method in brief: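 Antagonist-mode beta-lactamase reporter assay: HEK293T VDR-UAS-bla cells were exposed to titrated compound alongside 1-alpha,25-dihydroxyvitamin D3 at 3 nM final for 16 h. Values were normalized to the 50 nM agonist control and DMSO basal, with IC50 and efficacy from Hill equation fits.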

[9] = target: Vitamin D3 receptor (Homo sapiens) (UniProt P11473); assay: qHTS assay for small molecule agonists of vitamin D receptor signaling (AID 588543);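 further: 0% = DMSO basal and 100% = reference agonist control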
Method in brief: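 β-lactamase reporter, VDR-UAS-bla HEK293T, agonist mode. Cells plated 5 h at 37 °C, compound titration 16 h at 37 °C, CCF4 dye 2 h RT, ratio 460/530 nm. Hill fit → EC50, efficacy vs 50 nM 1α,25-(OH)2D3.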

[10] = target: Thyroid hormone receptor beta (Homo sapiens) (UniProt P10828); assay: qHTS assay for small molecule agonists of thyroid hormone receptor beta signaling (AID 588545);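 further: 0% = DMSO only and 100% = 10 nM T3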
Thyroid hormone receptor beta (Homo sapiens), sequence (P10828 whole entry, looked up): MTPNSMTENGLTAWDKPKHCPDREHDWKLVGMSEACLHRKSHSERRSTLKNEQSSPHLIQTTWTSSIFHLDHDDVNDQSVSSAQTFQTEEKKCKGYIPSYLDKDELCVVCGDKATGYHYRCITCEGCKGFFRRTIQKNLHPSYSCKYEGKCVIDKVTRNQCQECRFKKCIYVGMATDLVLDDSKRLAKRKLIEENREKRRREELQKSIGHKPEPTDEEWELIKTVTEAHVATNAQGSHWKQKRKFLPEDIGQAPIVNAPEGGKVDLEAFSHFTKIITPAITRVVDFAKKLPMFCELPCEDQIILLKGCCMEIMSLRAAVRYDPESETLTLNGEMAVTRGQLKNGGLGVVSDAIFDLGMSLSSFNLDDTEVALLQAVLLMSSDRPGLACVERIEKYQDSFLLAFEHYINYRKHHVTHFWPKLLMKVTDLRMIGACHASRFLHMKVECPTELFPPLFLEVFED
Method in brief: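 Stimulation of a TR-driven beta-lactamase reporter was quantified in GripTite HEK 293 cells. Compound series ran for 18 hrs; curves were normalized to T3 and DMSO controls and fitted to yield EC50.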

[11] = qHTS assay for small molecule antagonists of retinoid X receptor alpha signaling (AID 588546; active means well fitted inhibition curve with a large enough effect in the signal ratio, with a control signal flat, not every such curve was filed as active; the % refers to the signal ratio;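 further: cells stimulated with 9-cis-retinoic acid as agonist; on the % scale 0 is the no-effect control and ±100 the full control effect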); conditions: HEK293T RXRa-UAS-bla, beta-lactamase ratio, antagonist mode; measured here: W530 green channel, cytotoxicity proxy
Method in brief: (§2)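 Beta-lactamase reporter inhibition, read as CCF4 fluorescence ratio (ex 405, em 460/530 nm) after 2 h at RT. HEK293T UAS-bla cells, 2500/well, were stimulated with 9-cis-RA at 500 or 100 nM final alongside test compound for 18 h at 37 C.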

[12] = target: Retinoic acid receptor RXR-alpha (Homo sapiens) (UniProt P19793); assay: as above; conditions: HEK293T RXRa-UAS-bla, beta-lactamase ratio, antagonist mode
Retinoic acid receptor RXR-alpha (Homo sapiens), sequence (P19793 whole entry, looked up): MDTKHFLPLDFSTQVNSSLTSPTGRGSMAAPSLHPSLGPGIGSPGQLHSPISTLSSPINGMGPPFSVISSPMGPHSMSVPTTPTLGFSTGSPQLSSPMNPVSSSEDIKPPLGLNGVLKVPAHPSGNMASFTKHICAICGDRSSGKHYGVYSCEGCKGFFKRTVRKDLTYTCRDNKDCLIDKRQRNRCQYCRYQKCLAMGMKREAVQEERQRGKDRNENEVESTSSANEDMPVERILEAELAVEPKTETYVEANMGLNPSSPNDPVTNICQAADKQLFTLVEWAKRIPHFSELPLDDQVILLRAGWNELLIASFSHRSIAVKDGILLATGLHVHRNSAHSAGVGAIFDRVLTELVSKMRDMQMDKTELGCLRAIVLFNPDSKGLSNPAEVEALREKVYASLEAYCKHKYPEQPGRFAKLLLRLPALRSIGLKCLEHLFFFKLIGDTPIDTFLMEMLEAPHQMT
Method in brief: as §2

[13] = target: Thyroid hormone receptor beta (Homo sapiens) (UniProt P10828); assay: qHTS assay for small molecule antagonists of thyroid hormone receptor beta signaling (AID 588547; active means well fitted inhibition curve with a large enough effect in the signal ratio, with a control signal flat, not every such curve was filed as active; the % refers to the signal ratio;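 further: cells stimulated with 0.4 nM T3 agonist during compound exposure; series mostly up to about 77 µM; on the % scale 0 is the no-effect control and ±100 the full control effect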); conditions: TR-UAS-bla HEK293, beta-lactamase ratio, antagonist mode, 18 h
Method in brief: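 Inhibition of T3-driven (0.4nM final) beta-lactamase reporter activity was measured over 0.59 nM to 92 uM compound after 18 h at 37 C. The cells were GripTite HEK293 TR-UAS-bla in charcoal/dextran-stripped serum, with CCF4 ratio read-out and IC50 from Hill fits.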

[14] = qHTS assay for small molecule activators of the p53 signaling pathway (AID 651743; active means well fitted activation curve with a large enough effect in the signal ratio, not every such curve was filed as active; the % refers to the signal ratio; further: series mostly up to about 92 µM; % of control where 0% means no effect); conditions: HCT-116 p53RE-bla, beta-lactamase FRET ratio, 16 h; activation: stronger effect = higher value
Method in brief: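 After 16 hours compound treatment at 37 C, HCT-116 cells stably expressing p53RE-driven beta-lactamase were loaded with LiveBLAzer B/G FRET substrate for 2 hours at room temperature. Fluorescence intensity served as the p53 activation read-out.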

[15] = qHTS assay for small molecule activators of the nuclear factor-kappa B (NF-kB) signaling pathway (AID 651749; active means well fitted activation curve with a large enough effect in the signal ratio; the % refers to the signal ratio; further: series mostly up to about 77 µM; % of control where 0% means no effect); conditions: NF-kB-bla ME-180 cells, beta-lactamase FRET ratio, 16 h; activation: stronger effect = higher value
Method in brief: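 Activation measured after 16 hr compound treatment at 37C, 5% CO2, of 2,000 ME-180 cells/well stably expressing an NF-kB response element–driven beta-lactamase reporter, via FRET-disruption fluorescence.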

[16] = qHTS assay for environmental chemicals that activate the Aryl hydrocarbon Receptor (AhR) signaling pathway (AID 651777; active means well fitted curve in the direction sought with a large enough effect; an effect the other way counts as inactive or inconclusive; further: % of control where 0% means no effect; nearly all actives have a fitted effect of over 15% in size); conditions: 1A2-DRE human hepatoma cells, luciferase, 24 h; activation: stronger effect = higher value
Method in brief: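 AhR activation is scored as a rise in luciferase from a stable DRE–CYP1A2 promoter construct in human hepatoma cells. Treatment lasts 24 hr at 37 C; detection uses One-Glo after 30 min at room temperature.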

[17] = target: Peroxisome proliferator-activated receptor alpha (Homo sapiens) (UniProt Q07869); assay: qHTS assay for small molecule agonists of the peroxisome proliferator-activated receptor alpha (PPARalpha) signaling pathway (AID 651778; active means well fitted curve in the direction sought with a large enough effect; an effect the other way counts as inactive or inconclusive; further: % of control where 0% means no effect); conditions: PathHunter PPARalpha complementation, chemiluminescence, 6 h; max response: stronger effect = higher value
Peroxisome proliferator-activated receptor alpha (Homo sapiens), sequence (Q07869 whole entry, looked up): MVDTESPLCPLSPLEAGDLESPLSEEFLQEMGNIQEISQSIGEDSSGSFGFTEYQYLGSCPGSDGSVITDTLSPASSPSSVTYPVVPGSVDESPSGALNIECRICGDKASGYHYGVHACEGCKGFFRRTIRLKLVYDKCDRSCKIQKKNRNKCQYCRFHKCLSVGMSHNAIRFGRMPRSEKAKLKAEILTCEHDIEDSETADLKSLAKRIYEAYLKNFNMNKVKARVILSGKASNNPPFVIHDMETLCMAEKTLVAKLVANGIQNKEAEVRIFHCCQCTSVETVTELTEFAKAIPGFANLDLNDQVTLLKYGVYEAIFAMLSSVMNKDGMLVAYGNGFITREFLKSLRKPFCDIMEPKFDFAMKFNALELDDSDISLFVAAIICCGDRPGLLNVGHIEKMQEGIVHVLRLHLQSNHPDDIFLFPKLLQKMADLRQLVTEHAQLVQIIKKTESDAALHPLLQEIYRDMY
Method in brief: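 Chemiluminescence from complemented enzyme reported PPARalpha activation in cells after 6 hr of compound treatment at 37 C. The detection reagent was incubated for 60 min at room temperature, and compounds were scored as agonists.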

[18] = qHTS assay for small molecule agonists of the antioxidant response element (ARE) signaling pathway measured by Nrf2-dependant transcriptional activity (AID 720636; active means well fitted curve in the direction sought with a large enough effect in the repeat runs; an effect the other way counts as inactive or inconclusive;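 further: HepG2 cells with an ARE-driven luciferase reporter; % of control where 0% means no effect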)
Method in brief: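 First, ARE-luc HepG2 cells attached for 6 hr at 37 C in 1% dialyzed FBS medium. Next, compound or DMSO was added and incubated 16 hr. Finally, ONE-Glo reagent was added and luminescence measured after 30 min.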

[19] = qHTS assay for small molecule agonists of the antioxidant response element (ARE) signaling pathway measured by Nrf2-dependant transcriptional activity - cell viability counter screen (AID 720653; active means well fitted curve in the direction sought with a large enough effect in the repeat runs; an effect the other way counts as inactive or inconclusive; further: on the % scale 0 is the no-effect control and ±100 the full control effect); conditions: ARE-bla HepG2 viability, CellTiter-Glo ATP luminescence, 16 h; max response: stronger effect = lower value
Method in brief: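 Cytotoxicity counter screen: intracellular ATP quantified by CellTiter-Glo luminescence in the same ARE-bla HepG2 plates, after 16 h compound exposure and a 2 h beta-lactamase substrate step.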

[20] = qHTS assay for cell viability of HEK293 cells (AID 743288; active means well fitted curve in the direction sought with a large enough effect; an effect the other way counts as inactive or inconclusive; further: on the % scale 0 is the no-effect control and ±100 the full control effect; nearly all actives have a fitted effect of over 50% in size); conditions: ATP luminescence (CellTiter-Glo), 18 h; max response: stronger effect = lower value
Method in brief: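 ATP luminescence (CellTiter-Glo) reports metabolically competent cell number after parental HEK293 cells, 2,000/well, were treated with DMSO-dissolved compounds for 18 h at 37 C; reagent incubation 30 min, room temperature.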

[21] = qHTS assay for cell viability of the p53RE-bla HCT-116 cell line (AID 743292; active means well fitted curve in the direction sought with a large enough effect; an effect the other way counts as inactive or inconclusive; further: on the % scale 0 is the no-effect control and ±100 the full control effect; nearly all actives have a fitted effect of over 55% in size)
Method in brief: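 Quantitative high-throughput format: compounds in DMSO were pinned onto p53RE-bla HCT-116 cells (4,000/well) and incubated 16 h at 37 C. Total intracellular ATP, read by CellTiter-Glo luminescence, reflects viable cell number.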

[22] = qHTS assay for small molecule agonists of retinoid X receptor alpha signaling (AID 588544); conditions: HEK293T RXRa-UAS-bla, beta-lactamase reporter, 18 h; 530 nm emission;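 on activation: 0% = DMSO basal wells and 100% = reference agonist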
[23] = target: Retinoic acid receptor RXR-alpha (Homo sapiens) (UniProt P19793); assay: as above
[24] = target: Nuclear receptor subfamily 1 group I member 2 (Rattus norvegicus) (UniProt Q9R1A7); assay: qHTS assay for small molecule activators of the rat pregnane X receptor (rPXR) signaling pathway (AID 651751; call rule not given here; further: 0% is about no effect); conditions: rPXR reporter cells, luciferase (One-Glo), 24 h
Nuclear receptor subfamily 1 group I member 2 (Rattus norvegicus), sequence (Q9R1A7 whole entry, looked up): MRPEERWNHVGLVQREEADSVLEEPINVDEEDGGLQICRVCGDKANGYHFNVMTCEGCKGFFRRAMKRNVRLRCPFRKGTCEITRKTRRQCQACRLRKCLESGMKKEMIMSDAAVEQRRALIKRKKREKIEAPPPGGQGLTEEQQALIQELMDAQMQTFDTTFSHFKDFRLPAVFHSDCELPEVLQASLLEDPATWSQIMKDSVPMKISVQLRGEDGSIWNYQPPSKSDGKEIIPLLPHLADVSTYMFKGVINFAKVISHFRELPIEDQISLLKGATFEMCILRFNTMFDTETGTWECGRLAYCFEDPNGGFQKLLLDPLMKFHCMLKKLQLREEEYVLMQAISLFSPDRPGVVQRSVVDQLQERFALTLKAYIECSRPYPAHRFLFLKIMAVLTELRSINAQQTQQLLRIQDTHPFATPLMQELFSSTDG

[25] = qHTS assay for small molecule activators of the human pregnane X receptor (PXR) signaling pathway (AID 720659; call rule not given here; further: 0% is about no effect)
[26] = qHTS assay for small molecule agonists of the antioxidant response element (ARE) signaling pathway (AID 651741; active means well fitted activation curve with a large enough effect in the signal ratio; the % refers to the signal ratio; further: potency means the concentration at half of the fitted maximal effect; on activation: % of control where 0% means no effect)
Method in brief: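 Beta-lactamase reporter under ARE control in HepG2 cells, 2,000 per well, was induced by 16 h compound treatment at 37 C. Read-out was fluorescence from LiveBLAzer B/G FRET substrate after 2 h at room temperature.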

CC1(C)[C@H](C=C(Cl)Cl)[C@H]1C(=O)O[C@H](C#N)c1ccc(F)c(Oc2ccccc2)c1
inactive: activation [1] -0.69% and -0.284% | Potency [2] | outcome [3] | Potency [5] | Potency [6] | Potency [7] | Potency [8] | outcome [9] | Potency [10] | max response [12] -6.52% | activity change % (negative = inhibition) [13] -23.6% | activation [14] -1.98% and 0.257% | activation [15] 4.2% | activation [16] 1.36% and 3.44% | max response [17] -0.256% and -0.375% | Potency [18] | max response [19] -5.83% and -7.88% | max response [20] -3.74% and -16.6% | Potency [21]
-5.65%: max response [11]
27%: max response [4]

Cc1cc(C)nc(Nc2ccccc2)n1
-19.7%: max response [4]
inactive: activation [1] -19% | Potency [2] | outcome [3] | Potency [5] | Potency [6] | Potency [7] | Potency [8] | Potency [23] | Potency [10] | max response [12] -45.9% | activity change % (negative = inhibition) [13] -4.91% | activation [15] -2.63% | activation [16] 7.09% | max response [17] 5.23% | max response [19] -4.46% | max response [20] -15.1% | Potency [21] | max response [24] 11.4% | outcome [25]
1.3%: max response [22]
-7.16%: max response [11]

Oc1ccc(C(c2ccc(O)cc2)(C(F)(F)F)C(F)(F)F)cc1
inactive: activation [1] -15.3% | outcome [3] | Potency [8] | outcome [9] | Potency [10] | activation [15] -2.42% | activation [16] 0.672% | max response [17] -3.57% | Potency [18] | max response [19] -1.13% | max response [20] -18.6% | Potency [21] | max response [24] 0.831%
active: Potency [26] 48.6 µM
-38.3%: max response [4]

CCOP(=S)(Oc1cnc(C(C)(C)C)nc1)OC(C)C (stereo unspecified)
inactive: activation [1] 2.58% | Potency [2] | outcome [3] | Potency [5] | Potency [7] | Potency [8] | outcome [9] | Potency [23] | Potency [10] | activity change % (negative = inhibition) [13] 4.48% | activation [14] -2.32% | activation [15] -0.139% | activation [16] 6.61% | max response [17] -0.258% | Potency [18] | max response [19] -5.89% | max response [20] -6.73% | Potency [21] | max response [24] 6.76%
-24.6%: max response [4]
10.2%: max response [11]
-5.29%: max response [22]

COc1cc(OC)nc(Sc2cccc(Cl)c2C(=O)O)n1
-16.4%: max response [22]
-2.85%: max response [11]
inactive: activation [1] 5.02% | Potency [2] | Potency [6] | Potency [7] | Potency [8] | outcome [9] | Potency [23] | Potency [10] | max response [12] -5.7% | activity change % (negative = inhibition) [13] 6.23% | Potency [26] | activation [14] -0.496% | activation [15] 0.833% | max response [17] -1.08% | Potency [18] | max response [20] -8.52% | Potency [21] | max response [24] 3.18% | outcome [25]
